Measurements from PubChem BioAssay.
The source made the active and inactive calls.

Assays:
[1] = system: PRMT1 (protein arginine N-methyltransferase 1); assay: PRMT1 binders on small-molecule microarrays, primary screen, biochemical, small-molecule microarray, 635 nm fluorescence (AID 1088); conditions: small-molecule microarray binding, higher = more signal;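 also: binding of Prmt1 protein to compounds spotted on small-molecule microarray slides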
[2] = yeast growth modulation, basal conditions, primary screen, YJM789 clinical isolate, OD600, 24 h (AID 1089);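 also: growth of clinical yeast isolate S. cerevisiae YJM 789 seeded 1000 cells per well; test concentration not given here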; conditions: S. cerevisiae YJM789 growth, higher = more signal, called active from +8 up or from −8 down
[3] = fission yeast growth modulation, primary screen, strain 972, OD600, 24 h, no modulator (AID 1090);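 also: basal condition with compound alone and no growth modifier present; test concentration not given here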; conditions: S. pombe 972 growth, higher = more signal, called active from +8 up or from −8 down
[4] = S. cerevisiae growth modulation with rapamycin, primary screen, strain BY4716, OD600, 96 h (AID 1091); conditions: higher = more signal, called active from +8 up or from −8 down; also: test concentration not given here
[5] = biological target: Torsin-1A-interacting protein 2 (Homo sapiens) (UniProt Q8NFQ8); assay: LULL1 binders on small-molecule microarray, primary screen, cell lysate, human LULL1 lysate, 635/667 nm fluorescence (AID 1092); conditions: hLULL1 lysate binding, 635 nm fluorescence, higher = more signal;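 also: probe is lysate of COS7 cells overexpressing human LULL1; score merges per-feature 667 nm fluorescence with signal-to-noise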
[6] = E. coli growth modulation, two-sided OD650, primary screen, E. coli filamentation project, strain DRC41, 24 h (AID 1093); conditions: OD650, 24 h, higher = more signal, called active from +8 up or from −8 down;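 also: MC1000 strain lacking acrAB efflux and sulA so SOS filamentation is blocked; test concentration not given here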
[7] = small-molecule microarray binders of probe aLefty2, primary screen, biochemical, biotinylated probe, 635/667 nm fluorescence (AID 1094); conditions: higher = more signal;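 also: score merges spot fluorescence near 667 nm with spot signal-to-noise ratio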
[8] = system: Noggin (protein binding on small-molecule microarray); assay: Noggin binders on small-molecule microarray, primary screen, biochemical, 635/667 nm fluorescence (AID 1095); conditions: 635 nm fluorescence, higher = more signal;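 also: score merges 667 nm feature fluorescence with signal to noise over triplicate slides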
[9] = biological target: Neurogenic locus notch homolog protein 3 (Homo sapiens) (UniProt Q9UM47); assay: NOTCH3 binders on small-molecule microarray, primary screen, biochemical, 635/667 nm fluorescence (AID 1096); conditions: NOTCH3 binding, 635 nm fluorescence, higher = more signal
[10] = small-molecule microarray binders of probe aEGFR, primary screen, biochemical, biotinylated probe, 635/667 nm fluorescence (AID 1097); conditions: higher = more signal;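 also: probe is a biotinylated anti-EGFR antibody binding compounds printed on slides; score combines fluorescence near 667 nm and signal to noise of each spot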

Chain of Neurogenic locus notch homolog protein 3 (Homo sapiens) (Q9UM47 whole entry, looked up): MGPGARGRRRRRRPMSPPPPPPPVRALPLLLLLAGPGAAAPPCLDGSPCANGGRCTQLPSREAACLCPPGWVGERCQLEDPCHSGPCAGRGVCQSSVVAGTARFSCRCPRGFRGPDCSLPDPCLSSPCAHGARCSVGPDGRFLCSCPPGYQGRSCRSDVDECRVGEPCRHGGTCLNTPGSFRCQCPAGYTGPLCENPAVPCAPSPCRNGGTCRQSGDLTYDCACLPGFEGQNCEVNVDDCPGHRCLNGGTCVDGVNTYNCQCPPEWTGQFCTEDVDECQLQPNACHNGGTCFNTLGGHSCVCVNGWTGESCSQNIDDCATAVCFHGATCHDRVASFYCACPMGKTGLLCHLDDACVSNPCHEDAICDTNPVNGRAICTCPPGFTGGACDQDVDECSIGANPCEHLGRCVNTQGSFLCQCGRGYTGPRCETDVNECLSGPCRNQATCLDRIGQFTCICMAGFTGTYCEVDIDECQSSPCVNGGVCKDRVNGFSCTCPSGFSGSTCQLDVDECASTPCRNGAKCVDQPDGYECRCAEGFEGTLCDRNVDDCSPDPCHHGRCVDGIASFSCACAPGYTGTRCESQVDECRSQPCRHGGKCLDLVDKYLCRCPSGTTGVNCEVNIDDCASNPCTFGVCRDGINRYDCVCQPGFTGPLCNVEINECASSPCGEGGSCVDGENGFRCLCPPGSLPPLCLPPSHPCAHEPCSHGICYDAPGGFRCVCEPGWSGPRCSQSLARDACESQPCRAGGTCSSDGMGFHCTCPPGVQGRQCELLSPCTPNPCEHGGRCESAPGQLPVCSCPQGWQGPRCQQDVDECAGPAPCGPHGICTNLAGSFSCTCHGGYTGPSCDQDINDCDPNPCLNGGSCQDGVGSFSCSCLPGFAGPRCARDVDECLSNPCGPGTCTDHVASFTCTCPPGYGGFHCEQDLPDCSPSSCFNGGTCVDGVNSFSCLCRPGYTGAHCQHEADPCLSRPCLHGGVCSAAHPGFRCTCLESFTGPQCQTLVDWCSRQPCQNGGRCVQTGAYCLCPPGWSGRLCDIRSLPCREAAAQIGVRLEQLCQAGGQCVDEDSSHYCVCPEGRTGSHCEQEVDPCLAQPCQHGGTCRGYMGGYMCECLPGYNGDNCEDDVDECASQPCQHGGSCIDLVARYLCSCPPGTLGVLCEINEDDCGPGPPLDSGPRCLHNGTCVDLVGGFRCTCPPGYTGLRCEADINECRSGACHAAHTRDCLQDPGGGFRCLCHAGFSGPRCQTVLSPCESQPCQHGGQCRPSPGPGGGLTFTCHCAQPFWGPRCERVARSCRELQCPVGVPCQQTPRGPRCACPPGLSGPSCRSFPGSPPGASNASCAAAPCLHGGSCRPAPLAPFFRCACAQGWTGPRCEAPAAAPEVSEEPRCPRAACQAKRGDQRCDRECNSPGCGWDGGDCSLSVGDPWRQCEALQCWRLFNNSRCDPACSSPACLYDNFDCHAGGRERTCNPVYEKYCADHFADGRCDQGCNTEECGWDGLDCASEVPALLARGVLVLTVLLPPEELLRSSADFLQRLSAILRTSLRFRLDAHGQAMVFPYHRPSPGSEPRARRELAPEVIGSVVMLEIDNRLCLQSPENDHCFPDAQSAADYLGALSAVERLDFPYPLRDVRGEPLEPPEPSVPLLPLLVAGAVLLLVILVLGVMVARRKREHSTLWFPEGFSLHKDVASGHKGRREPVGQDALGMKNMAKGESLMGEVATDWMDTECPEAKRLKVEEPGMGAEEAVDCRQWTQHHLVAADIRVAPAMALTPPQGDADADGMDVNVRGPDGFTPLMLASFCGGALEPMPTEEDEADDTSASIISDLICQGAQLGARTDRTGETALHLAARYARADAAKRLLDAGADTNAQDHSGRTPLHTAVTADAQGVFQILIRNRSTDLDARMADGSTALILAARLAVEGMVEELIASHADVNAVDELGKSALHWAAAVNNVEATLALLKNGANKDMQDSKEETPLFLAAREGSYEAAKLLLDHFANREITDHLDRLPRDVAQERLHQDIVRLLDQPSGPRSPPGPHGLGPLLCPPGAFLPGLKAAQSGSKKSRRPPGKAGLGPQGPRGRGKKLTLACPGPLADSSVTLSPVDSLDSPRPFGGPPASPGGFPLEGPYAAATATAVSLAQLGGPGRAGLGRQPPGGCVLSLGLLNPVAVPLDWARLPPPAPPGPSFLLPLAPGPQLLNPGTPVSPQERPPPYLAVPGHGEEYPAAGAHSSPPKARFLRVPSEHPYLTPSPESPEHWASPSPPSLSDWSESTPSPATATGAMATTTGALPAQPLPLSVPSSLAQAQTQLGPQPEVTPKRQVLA
Chain of Torsin-1A-interacting protein 2 (Homo sapiens) (Q8NFQ8 whole entry, looked up): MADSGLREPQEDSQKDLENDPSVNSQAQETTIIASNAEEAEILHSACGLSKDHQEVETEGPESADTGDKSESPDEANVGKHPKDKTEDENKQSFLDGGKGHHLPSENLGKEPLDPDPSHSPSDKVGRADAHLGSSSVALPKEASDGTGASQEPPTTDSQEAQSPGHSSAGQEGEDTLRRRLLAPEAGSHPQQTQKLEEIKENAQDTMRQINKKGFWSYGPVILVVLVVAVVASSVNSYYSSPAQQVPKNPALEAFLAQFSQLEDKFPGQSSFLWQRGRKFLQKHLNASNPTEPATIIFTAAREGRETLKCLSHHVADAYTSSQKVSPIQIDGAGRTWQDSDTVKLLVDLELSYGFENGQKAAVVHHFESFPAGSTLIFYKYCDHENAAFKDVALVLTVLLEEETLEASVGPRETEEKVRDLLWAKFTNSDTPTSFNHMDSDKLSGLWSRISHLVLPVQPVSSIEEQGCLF

| SMILES | composite z-score [1] | z-score [2] | z-score [3] | z-score [4] | composite z-score [5] | z-score [6] | composite z-score [7] | composite z-score [8] | composite z-score [9] | composite z-score [10] |
| --- | --- | --- | --- | --- | --- | --- | --- | --- | --- | --- |
| O=C1C2=CC[C@H]3C(=O)N(Cc4ccc5c(c4)OCO5)C(=O)[C@H]3[C@H]2[C@H](O)[C@@H]2O[C@H]12 | -1.05 | -0.108 (inactive) | -0.682 (inactive) | -0.611 (inactive) | 0.24 | 0.347 (inactive) | -0.166 | 0.616 | 0.632 | 0.0083 |
| COC(=O)C1(C)C=C2C(=C(c3ccccc3)C(=O)C2C)CN1 (stereo not given) | -0.722 | -0.269 (inactive) | 0.14 (inactive) | 0.654 (inactive) | 0.517 | -0.269 (inactive) | 0.498 | -1.44 | -0.904 | 0.0003 |
| CCOC(=O)NN=C1C[C@@H](O)[C@@H](O)[C@@H]2[C@@H]3C(=O)N(CC)C(=O)[C@@H]3CC[C@@H]12 | 0.268 | -0.846 (inactive) | 0.0572 (inactive) | -0.293 (inactive) | 1.31 | -0.319 (inactive) | -0.176 | 0.299 | 0.905 | 0.0082 |
| CC[C@@H](c1ccccc1)n1c(=O)n2n(c1=O)[C@H]1[C@H](O)[C@@H]3O[C@@H]3C(=NOCC=C(C)CCC=C(C)C)[C@H]1CC2 | 1.23 | 0.676 (inactive) | 0.052 (inactive) | 1.28 (inactive) | 1.54 | -0.327 (inactive) | -0.137 | 1.33 | 0.955 | 0.14 |
| CCN1C(=O)[C@H]2[C@H]3[C@H](O)[C@H](O)CC(=NO[C@@H]4O[C@H](CO)[C@@H](O)[C@H](O)[C@H]4O)[C@@H]3CC[C@H]2C1=O | -0.685 | -0.58 (inactive) | -0.599 (inactive) | -0.849 (inactive) | -1.12 | 0.103 (inactive) | -0.132 | -0.103 | -0.389 | -0.19 |
| CCOC(=O)C1=CCC(c2cc3ccccc3[nH]2)NC1 (stereo not given) | 0.37 | -1.36 (inactive) | -2.39 (inactive) | 1.42 (inactive) | 2.45 | -0.0849 (inactive) | 0.389 | -0.465 | 0.335 | -0.0065 |
| Cc1ccc(F)cc1S(=O)(=O)N[C@@H]1CCN(Cc2ccc(CC(C)C)cc2)C1 | 0.446 | -25.8 (active) | -21.4 (active) | -4.49 (inactive) | 1.59 | -19.5 (active) | -0.192 | -0.0204 | -0.734 | -0.17 |
| CCCNC(=O)[C@@H]1c2ccccc2C(=O)N(c2ccc(C)cn2)[C@H]1c1ccc(CO)cc1 | 0.129 | -1.03 (inactive) | -0.144 (inactive) | -0.926 (inactive) | 0.553 | -0.0365 (inactive) | -0.0769 | -1.08 | -0.798 | -0.299 |
| C[C@H](c1ccccc1)N1C(=O)[C@H]2[C@H]3[C@H](O)[C@H](O)CC(=O)[C@@H]3CC[C@H]2C1=O | 0.27 | -0.228 (inactive) | -0.522 (inactive) | -0.478 (inactive) | 0.685 | -0.417 (inactive) | -0.226 | 0.245 | 0.419 | 0.221 |
| O=C1C[C@@H](O)[C@@H](O)[C@@H]2[C@@H]3C(=O)N(Cc4ccc5c(c4)OCO5)C(=O)[C@@H]3CC[C@@H]12 | 0.555 | 0.489 (inactive) | 0.481 (inactive) | -0.246 (inactive) | 1.01 | 0.701 (inactive) | -0.072 | 0.495 | 1.12 | 0.0414 |
| CC(C)C[C@@H]1NC(=O)[C@H]2C[C@@H](C(=O)NCCCCCCN(C)C)[C@@H](c3cccc(OCCO)c3)N2C1=O | 1.53 | -1.16 (inactive) | 0.184 (inactive) | -0.46 (inactive) | 2.12 | -0.0145 (inactive) | 0.173 | 1.19 | 1.04 | 0.0948 |
| C=C(COC)/C(=C/C[C@H](OC(=O)c1ccncc1)c1ccc(CO)o1)c1cc(C(=O)OC)ccc1OC | 1.55 | -0.787 (inactive) | 0.132 (inactive) | -0.443 (inactive) | 1.84 | 0.55 (inactive) | 0.0421 | 0.834 | 1.12 | -0.112 |
| O=C1[C@H]2[C@H]3[C@H](O)[C@H](O)CC(=NOCc4ccccc4)[C@@H]3CC[C@H]2C(=O)N1Cc1ccccc1 | 0.0044 | -0.132 (inactive) | -0.176 (inactive) | -1.41 (inactive) | 0.577 | 0.263 (inactive) | -0.21 | 0.656 | 0.797 | -0.0828 |
| CCOC(=O)NN=C1C[C@@H](O)[C@@H](O)[C@@H]2[C@@H]3C(=O)N(C4CCCCC4)C(=O)[C@@H]3CC[C@@H]12 | -0.319 | -1.33 (inactive) | -0.895 (inactive) | -0.495 (inactive) | 0.156 | 0.637 (inactive) | -0.028 | 0.257 | 0.324 | -0.0329 |
| COC(=O)[C@H](C)NC(=O)CCC1CC(OC(=O)NCc2ccc3c(c2)OCO3)CC2(CCCC(COC(=O)NCCOc3ccccc3)O2)O1 (stereo not given in full) | 1.55 | -1.31 (inactive) | 0.26 (inactive) | 0.303 (inactive) | 1.57 | -1.16 (inactive) | -0.147 | 0.737 | 1.07 | -0.165 |
| COC(=O)[C@H](C)NC(=O)CCC1CC(OC(=O)NCc2cccc3ccccc23)CC2(CCCC(COC(=O)NCC3CCCCC3)O2)O1 (stereo not given in full) | 1.55 | -0.0166 (inactive) | 0.633 (inactive) | -0.825 (inactive) | 3.37 | -0.639 (inactive) | -0.114 | 0.918 | 1.06 | 0.0278 |
| CCOC(=O)[C@H](Cc1ccccc1)NC(=O)CCC1CC(OC(=O)NCc2ccc3c(c2)OCO3)CC2(CCCC(COC(=O)NCc3ccccc3)O2)O1 (stereo not given in full) | 1.06 | 0.284 (inactive) | 0.158 (inactive) | 0.942 (inactive) | 1.27 | 0.641 (inactive) | -0.0174 | 0.573 | 0.941 | -0.0084 |
| COc1cccc([C@H]2Oc3ccc(OC)cc3C(=NO[C@H](C)c3cn([C@@H]4COC[C@H]4O)nn3)[C@@H]2O)c1 | -0.499 | 0.0141 (inactive) | 0.874 (inactive) | 0.467 (inactive) | -0.077 | -0.398 (inactive) | -0.126 | -0.427 | -1.34 | -0.267 |
| CC(CCN1CCCCc2nc(C)c(C)cc21)=NOC(C)CN1CCCc2nc(C)c(C)cc21 (stereo not given) | 1.52 | -1.19 (inactive) | -1.06 (inactive) | -0.321 (inactive) | 2.91 | 0.162 (inactive) | 0.447 | 1.07 | 1.04 | 0.509 |
| CCN1C(=O)[C@H]2[C@H]3[C@H](O)[C@H](O)CC(=NOC[C@@H](C)[C@H](OCc4ccccc4)C(C)C)[C@@H]3CC[C@H]2C1=O | 0.607 | -1.05 (inactive) | -4.13 (inactive) | -0.673 (inactive) | 0.8 | 0.568 (inactive) | -0.145 | 0.355 | 0.457 | -0.0936 |
| O=C1C[C@@H](O)[C@@H](O)[C@@H]2[C@@H]3C(=O)N(c4cccc(Oc5ccccc5)c4)C(=O)[C@@H]3CC[C@@H]12 | 0.766 | -0.336 (inactive) | -0.444 (inactive) | -0.622 (inactive) | 1.42 | 0.185 (inactive) | -0.177 | 0.468 | 1.09 | 0.126 |
| CCOC(=O)CCN1C(=O)[C@H]2[C@H]3[C@H](O)[C@H](O)CC(=O)[C@H]3CC[C@H]2C1=O | 0.0774 | 0.184 (inactive) | -0.373 (inactive) | 0.341 (inactive) | 0.35 | 0.355 (inactive) | -0.225 | 0.387 | 0.295 | -0.0381 |
| CCc1cccc(NC(=O)O[C@H]2[C@H](OC(=O)Nc3ccc4c(c3)OCO4)[C@@H](OC(=O)Nc3ccc4c(c3)OCO4)[C@@H](OC)O[C@@H]2CO)c1 | 1.54 | 1.41 (inactive) | 1.5 (inactive) | -2.13 (inactive) | 3.59 | 1.47 (inactive) | 0.166 | 1.22 | 1.08 | -0.0488 |
| CC(=O)OC[C@H]1O[C@@H](ON=C[C@@H](C)[C@H](OCc2ccccc2)C(C)C)[C@H](OC(C)=O)[C@@H](OC(C)=O)[C@@H]1OC(C)=O | 1.48 | 0.475 (inactive) | 0.0572 (inactive) | -0.17 (inactive) | -1.59 | -0.057 (inactive) | -0.114 | 0.605 | 0.751 | 0.0359 |
| C=C(CCCC)C(=O)CC[C@@H](OC(C)=O)c1cccc(OCCO)c1 | 0.468 | -24.3 (active) | -20.6 (active) | -3.92 (inactive) | 0.0116 | -0.139 (inactive) | -0.193 | 1.54 | 0.165 | -0.192 |
| CC(C)[C@H](NC(=O)OC(C)(C)C)[C@@H](O)CC(=O)OC(C)(C)C | -1.84 | -0.0351 (inactive) | -0.379 (inactive) | 0.596 (inactive) | -1.63 | -0.809 (inactive) | -0.22 | -0.531 | -0.904 | -0.29 |
| C[C@@H](c1ccccc1)N1C(=O)[C@H]2[C@H]3[C@H](O)[C@H](O)CC(=NNC(=O)OCc4ccccc4)[C@H]3CC[C@H]2C1=O | -0.26 | 0.547 (inactive) | 0.408 (inactive) | 0.698 (inactive) | 0.71 | 0.687 (inactive) | 0.2 | 0.124 | -0.246 | 0.229 |
